# Bioassay records from PubChem.
# ELG1 genotoxic: genotoxicity induction in ELG1-luciferase HEK293T cells; Potency, µM (series often up to 46 µM), most hits filed as activators; actives 1.3% (n = 330,000); AID 504466; HEK293T ELG1-luciferase reporter, luminescence, 16 h; note: nearly all actives have a fitted effect of over 60% in size
#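 Quantitative HTS format in 1536-well plates. HEK293T ELG1-luciferase reporter cells receive test compound and are incubated 16 hr at 37 °C, 5% CO2; ONE-Glo added, 30 min room temperature, then luminescence read.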
# Rab9 promoter act: activators of Rab9 promoter | actives 2.8% (n = 320,000) | Huh7 Rab9 promoter-luciferase reporter, luminescence, 24 h | Potency, µM (top dose mostly 9.22 µM), hits mostly activators; note: nearly all actives have a fitted effect of over 60% in size
#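 Promoter activation is measured as luciferase luminescence in Huh7 cells stably transfected with a Rab9 promoter–luciferase construct, following 24 h compound exposure at 37 °C and 10 min reagent incubation at ambient temperature.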
# FLuc counter: inhibits or activates purified firefly luciferase, miR-21 counter-screen | actives 6.9% (n = 360,000) | purified FLuc, Km substrates, luminescence inhibition | Potency, µM (highest dose often 57.5 µM), usual class: inhibitors | P08659; note: nearly all actives have a fitted effect of over 55% in size
# Target sequence (P08659 whole entry, looked up): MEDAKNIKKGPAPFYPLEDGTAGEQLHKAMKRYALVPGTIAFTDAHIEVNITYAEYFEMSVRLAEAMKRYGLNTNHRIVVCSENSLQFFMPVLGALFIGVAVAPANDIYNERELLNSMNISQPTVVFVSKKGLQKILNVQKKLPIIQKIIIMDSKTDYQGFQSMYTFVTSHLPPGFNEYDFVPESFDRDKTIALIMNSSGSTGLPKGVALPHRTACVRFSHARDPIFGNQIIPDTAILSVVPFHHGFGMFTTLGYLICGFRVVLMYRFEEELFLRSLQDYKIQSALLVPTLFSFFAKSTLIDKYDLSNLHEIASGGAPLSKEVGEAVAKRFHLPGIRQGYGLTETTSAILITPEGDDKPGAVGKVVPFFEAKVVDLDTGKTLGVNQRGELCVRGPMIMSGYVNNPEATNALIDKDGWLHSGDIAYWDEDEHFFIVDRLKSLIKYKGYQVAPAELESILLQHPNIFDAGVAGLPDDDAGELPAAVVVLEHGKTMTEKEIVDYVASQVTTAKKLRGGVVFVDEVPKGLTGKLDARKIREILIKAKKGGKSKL
#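 Purified P. pyralis luciferase (10nM final) with 10uM D-luciferin and 10uM ATP (Km levels) in 50mM Tris acetate pH 7.5, 10mM Mg acetate, 0.01% Tween-20, 0.05% BSA; qHTS 6-point titration, ~60 µM downward; luminescence read.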
# NPC1 prom act: activates the NPC1 promoter. Huh7 NPC1 promoter luciferase reporter, 24 h. Potency, µM (doses to about 9.22 µM), actives largely listed as activators. actives 2.4% (n = 320,000); note: nearly all actives have a fitted effect of over 60% in size
#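 Stably transfected Huh7 (NPC1 promoter→luciferase), 1500 cells/well in Opti-MEM + 10% FBS, 2 h settle, then compound 24 h at 37 °C. Luminescence after 10 min with Amplite reagent.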
# ELG1 DNA repair: inhibitors of ELG1-dependent DNA repair in HEK293T cells; HEK293T ELG1-luciferase reporter, luminescence, 16 h; DNA damage induced by 5-fluorouridine; Potency, µM (series often up to 46.1 µM), usual class: inhibitors; actives 2.3% (n = 330,000); note: nearly all actives have a fitted effect of over 55% in size
#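 Luminescence from the luciferase reporter, measured 30 min after ONE-Glo reagent at room temperature, was the read-out. Beforehand, 2,000 cells per well were exposed for 16 hr at 37 °C to 5-fluorouridine together with compound or vehicle.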
# SMN2 splice up: SMN2 splice variant enhancement; HEK293 SMN2-luciferase splicing reporter, luminescence, 30-36 h; Potency, µM (top dose mostly 46.1 µM), hits mostly activators; actives 2.8% (n = 210,000); note: nearly all actives have a fitted effect of over 55% in size
#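 qHTS luciferase splicing reporter: luminescence rises when SMN2 exon 7 is included in transfected HEK293 cells. Compound exposure lasted 30-36 h at 37C, with 4.5 mM final sodium butyrate as control, followed by a ONE-Glo read.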
# Numbers stand for hits; 0 = inactive; ? = inconclusive; - = no result given. Only some compounds are listed: those with a hit (about 9.4% of all), similar ones and a draw of the others. Calls come from the whole dose curve; as a rule, active = well fitted curve in the direction sought with a large enough effect; inconclusive = small, poorly fitted or top-dose-only effect, or another doubt; inactive = no such curve, though single readings can be large; an effect the other way counts as inactive or inconclusive.
SMILES,ELG1 genotoxic,Rab9 promoter act,FLuc counter,NPC1 prom act,ELG1 DNA repair,SMN2 splice up
O=c1[nH]c(C2CCN(S(=O)(=O)c3ccc(S(=O)(=O)NC4CC4)cc3)CC2)nc2c1nnn2Cc1ccccc1,0,0,0,0,18µM,-
O=C(Cc1cc(=O)[nH][nH]1)N/N=C/C(Cl)=C/c1ccccc1,0,0,24µM,0,0,?
Cc1ccc(CNC(=O)C2CCN(S(=O)(=O)c3ccc4[nH]c(=O)ccc4c3)CC2)cc1,-,-,0,-,-,-
O=C(Nc1nc2cc3c(cc2s1)OCO3)c1ccco1,0,0.224µM,0.239µM,0.251µM,?,-
CCOc1ccc(N(C)C(=O)c2oc(=O)c3ccccc3c2-c2ccccc2)cc1,-,-,0,-,-,0
Cc1cc(C(=O)COC(=O)CC2Sc3ccccc3NC2=O)c(C)n1-c1cccc(C(F)(F)F)c1 (configuration not stated),0,0,?,0,0,0
COc1ccc(C(C(=O)NCc2ccccc2)N(Cc2ccco2)C(=O)c2snc(C(N)=O)c2N)cc1 (configuration not stated),0,0,0,0,21µM,-
c1ccc(-c2ccc(-c3cnc4n3CCCCC4)cc2)cc1,?,0,12µM,?,?,0
O=C(N/N=C/C(Br)=C/c1ccccc1)c1ccccc1F,18µM,3.2µM,11µM,3.5µM,?,-
Oc1ccc(C=Nc2cccc3ccccc23)c(O)c1,0,0,0,0,0,-
CCOC(=O)c1c(NCC2CCCO2)c2ccccc2[nH]c1=O (configuration not stated),0,0,0,0,0,0
Cc1nnc(NC(=O)CSc2nnc(CCc3nc4ccccc4[nH]3)n2C)s1,0,0,0,0,0,0
C=CCSC1=N/C(=C\c2ccc(C)o2)C(=O)S1,0,0,15µM,0,0,0
CCOC(=O)c1c(C)c(C(=O)NCCOC)c(C)n1CC,0,0,0,0,0,0
COCCNC(=O)/C(C#N)=C/c1ccc(C(=O)O)cc1,0,0,0,0,0,0
O=C(Cc1ccccc1)Nc1ccc(NC(=O)c2ccco2)nc1,?,2.5µM,17µM,2.2µM,?,?
Cc1ccc(-c2cc(=O)c3cc(Cl)ccc3[nH]2)cc1,?,4µM,0.54µM,?,?,-
CCN(CC)CCCN(Cc1cc2cc3c(cc2[nH]c1=O)OCO3)C(=S)Nc1ccc(OC)cc1,0,0,0,0,0,-
COc1ccc(NC(=O)c2ccc3c(=O)n4c(nc3c2)CCCCC4)cc1,0,0,27µM,0,?,-
COC(=O)Cc1ccc(NC(=O)c2ccc(C)c(C)c2)cc1,5.2µM,2.5µM,3µM,?,?,?
O=C(O)c1ccccc1-c1ccccc1C(=O)Nc1ccc(-c2nc3cc(Cl)ccc3o2)cc1,0,0,15µM,0,?,-
Cc1cc(C=C2C(=O)c3ccccc3C2=O)c(C)n1-c1ccccc1,?,0,0.12µM,0,?,0
COc1ccc(C)cc1S(=O)(=O)NCC(c1cccs1)S(=O)(=O)c1ccc(C)cc1 (configuration not stated),-,-,0,-,-,-
O=C(Nc1cccc(O)c1)c1cc(-c2ccco2)on1,?,0,0.95µM,0,?,0
CCOc1ccc(OCC)c(NC(=O)Cn2nc(CC)n3c(cc4sccc43)c2=O)c1,-,-,0,-,-,0
SMILES,ELG1 genotoxic,Rab9 promoter act,FLuc counter,NPC1 prom act,ELG1 DNA repair,SMN2 splice up
CN1CCN(S(=O)(=O)c2ccc(-c3noc(C4CCN(S(C)(=O)=O)CC4)n3)cc2)CC1,0,0,0,0,0,?
O=C(CCN1C(=O)/C(=C/c2ccc3c(c2)OCO3)SC1=S)Nc1cccc(C(=O)O)c1,0,0,21.3µM,0,0,-
CCc1nc2ccccc2c(C(=O)OCC(=O)Nc2ccc(S(=O)(=O)N3CCOCC3)cc2)c1C,0,0,0,0,18µM,0
Clc1ccc(-c2nnc(-c3ccco3)o2)cc1,?,2.8µM,12µM,3.5µM,?,?
CCC1CCCCN1C(=O)CSc1nnc(-c2ccco2)o1 (configuration not stated),?,3.2µM,15µM,?,?,?
COc1ccc(OC)c(CNc2ccc3c(c2)nc(C)n3C)c1,0,0,0,0,0,-
CCOC(=O)N1CCc2c(sc3c2C(=O)NC(c2ccc(N(C)C)cc2)N3)C1 (configuration not stated),-,-,0,-,-,0
